PPC-1+TRAIL kill: compounds killing PPC-1 cancer cells with TRAIL present (potentiator screen, no TRAIL-free arm); actives 0.41% (n = 220,000); AID 1443; cell killing (% activity), % at 4 µM or 5 µM; PPC-1 cells + TRAIL, ATPLite viability luminescence;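 active means cell killing above 50% in the first pass at 4 µM, then a duplicate retest at 5 µM averaging 50% or more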;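 further: plate controls were cells with TRAIL plus DMSO for no effect and medium-only wells lacking cells for full effect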
SENP7 inh: inhibitors of human SENP7 protease; Q9BQF6; recombinant SENP7, Z-RLRGG-aminoluciferin luminescence, 40 min; inhibition, % at 5 µM; actives 1.5% (n = 330,000); AID 434973;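 active means inhibition above about 50% at the single test dose, limit read from the data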;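 further: plate controls were DMSO with enzyme for no effect and no enzyme buffer wells for full effect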
C8 TRAIL sens: sensitizes caspase-8 expressing cells to TRAIL | AID 624354 | inhibition (viability loss, TRAIL sensitization), % at 10 µM | actives 1% (n = 360,000) | NB7+C8 cells + TRAIL, ATPlite viability luminescence;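 active means compounds causing at least 50% loss of cell viability in the single-dose screen, relative to plate controls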
SENP8 block-1: inhibitors of human SENP8 protease; Q96LD8; recombinant SENP8, Nedd8 substrate fluorescence; inhibition, % at 20 µM; actives 0.64% (n = 360,000); AID 602440; in the data active means inhibition mostly above about 40%, no sharp cut-off; inactive means mostly below about 27%
Target sequence (Q96LD8 whole entry, looked up): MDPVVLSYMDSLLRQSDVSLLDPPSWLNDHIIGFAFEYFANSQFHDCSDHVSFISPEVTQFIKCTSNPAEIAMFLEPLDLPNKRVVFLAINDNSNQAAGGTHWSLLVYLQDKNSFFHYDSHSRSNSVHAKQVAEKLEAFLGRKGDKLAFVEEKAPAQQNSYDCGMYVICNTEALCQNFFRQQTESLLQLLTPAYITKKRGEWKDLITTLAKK
SENP8 block-2: SENP8 protease inhibition. Q96LD8. inhibition, % at 10 µM. purified SENP8, Z-RLRGG-aminoluciferin cleavage, luminescence. actives 1.2% (n = 330,000); in the data active means inhibition above about 50%
SENP6 inh: SENP6 protease inhibition; actives 1.8% (n = 330,000); Recombinant SENP6 catalytic domain, aminoluciferin luminescence; inhibition, % at 10 µM; Q9GZR1; AID 2599;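 active means inhibition above about 50% at the single tested dose, limit read from the data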;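 further: plate controls were DMSO wells with enzyme for no effect and DMSO wells lacking enzyme for full effect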
SENP8 conf: human SENP8 inhibition, confirmed; shares compounds with SENP7 inh; actives 40% (n = 6,200); Recombinant SENP8, Z-RLRGG-aminoluciferin luminescence, 60 min; inhibition, % at 12.5 µM;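 active means mean inhibition across replicates above about 50%, limit read from the data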
SENP6 confirm: confirmation of human SENP6 protease inhibitors. recombinant SENP6, Z-RLRGG-aminoluciferin luminescence. shares compounds with SENP7 inh. actives 58% (n = 6,200). inhibition, % at 12.5 µM
SENP7 confirm: human SENP7 inhibition, confirmed; shares compounds with SENP7 inh; recombinant SENP7, Z-RLRGG-aminoluciferin luminescence, 40 min; inhibition, % at 12.5 µM; actives 69% (n = 6,200); AID 488917
Casp3 select: selectivity test for SENP inhibitors: human caspase-3 inhibition; purified caspase-3, Z-DEVD-aminoluciferin luminescence, 60 min; shares compounds with SENP7 inh; actives 60% (n = 6,200); AID 488918; inhibition, % at 12.5 µM;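 active means mean inhibition above about 50%, limit read from the data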;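 further: plate controls were enzyme with DMSO for no effect and wells without caspase-3 for full effect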
Target sequence (P42574 28-227 limits assumed): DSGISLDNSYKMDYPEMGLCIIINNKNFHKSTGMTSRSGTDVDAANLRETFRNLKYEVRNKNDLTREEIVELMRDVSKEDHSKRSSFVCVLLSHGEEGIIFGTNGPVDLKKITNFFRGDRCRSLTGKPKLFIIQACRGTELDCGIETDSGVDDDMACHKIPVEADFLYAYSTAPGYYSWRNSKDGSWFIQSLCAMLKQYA
Luc interf: counter-screen for SENP inhibitors: luminescence interference. Pre-incubated SENP8/Z-RLRGG-aminoluciferin, luciferase luminescence interference. actives 39% (n = 6,200). inhibition, % at 12.5 µM. AID 488919. shares compounds with SENP7 inh;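 active means mean inhibition above about 50% when retested at one dose, limit read from the data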;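 further: plate controls were DMSO wells with completed reaction for no effect and substrate without enzyme for full effect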
* = called active by the depositor; i = inactive; . = no result given. A selection: hits, their analogues and other compounds. The true share with any hit is near 3%.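 How the source made its calls, unless noted: active means mean inhibition above about 50% in the one-dose retest (limit read from the data); inactive means the rest.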

SMILES	PPC-1+TRAIL kill	SENP7 inh	C8 TRAIL sens	SENP8 block-1	SENP8 block-2	SENP6 inh	SENP8 conf	SENP6 confirm	SENP7 confirm	Casp3 select	Luc interf
CCOc1ccc(Nc2ccc([N+](=O)[O-])c3nonc23)cc1	.	37	6	39	65*	71*	64*	60*	84*	61*	65*
Cc1cccc(NS(=O)(=O)c2cccc(C(=O)NCC(c3ccc(F)cc3)N3CCOCC3)c2)c1 (stereo unspecified)	.	.	-7	4	.	.	.	.	.	.	.
Fc1cccc(/C=N/Nc2nccnc2Cl)c1	.	99*	16	-220	93*	97*	96*	96*	102*	98*	96*
O=P(O)(Cc1ccccc1)Cc1ccccc1	.	1	-16	14	-8	1	.	.	.	.	.
Cc1ccc(Nc2ncccc2C(=O)O)cc1C	-20	2	-8	2	34	46	.	.	.	.	.
CSCCC(NC(=O)c1ccc(Cl)cc1Cl)C(=O)N(C)Cc1nc2ccccc2c(=O)[nH]1 (stereo unspecified)	.	-3	19	12	9	-13	.	.	.	.	.
Cn1c(SCC(=O)NCC2CCCO2)nnc1-c1ccco1 (stereo unspecified)	.	-1	-4	19	5	4	.	.	.	.	.
CC(C)(C)N1C(=O)Cc2c1nc(N)c1c(N)nc(N3CCCCC3CO)c(C#N)c21 (stereo unspecified)	-6	94*	9	i	97*	93*	20	26	9	1	0
CCCCCCCCNc1ncnc2[nH]ncc12	.	.	14	3	.	.	.	.	.	.	.
Fc1ccc(COc2ccc(C(=S)N3CCCC3)cc2)cc1	.	40	-3	12	38	62*	60*	54*	76*	46	28
CCn1c(SCC(=O)N2CCC(C)CC2)nc2c1c(=O)n(C)c(=O)n2C	.	1	11	15	11	-8	.	.	.	.	.
COc1cc(NC(=O)c2ccc(N3CCCC3=O)cc2)cc(OC)c1	.	72*	17	25	60*	70*	46	61*	73*	84*	56*
CCCc1[nH]n(-c2ccc([N+](=O)[O-])cc2)c(=O)c1C=NCCN1CCNCC1	-8	87*	.	.	84*	92*	78*	50*	57*	85*	69*
O=C(Nc1nc2ccccc2[nH]1)c1cccc([N+](=O)[O-])c1	24	26	16	5	-13	2	.	.	.	.	.
CC(=O)NCc1ccc(-c2nc3ccccc3s2)cc1	32	72*	39	-100	64*	80*	1	59*	87*	77*	30
O=C1CCCc2nc(N3CCc4ccccc43)ncc21	41	89*	52*	-237	78*	91*	12	24	35	26	30
Cc1nc(/N=C\c2ccc(N(C)C)cc2)sc1C	.	10	-6	0	60*	3	-24	-14	-8	-9	-5
COc1cc2sc(-c3ccc(S(C)(=O)=O)cc3)c(C(=O)NCc3ccc(C)o3)c2cc1OC	.	6	1	i	3	-16	.	.	.	.	.
CC1=C(C)C(O)N(Cc2ccccc2)C1=O (stereo unspecified)	.	0	8	7	-5	-9	.	.	.	.	.
Cc1nc(NC(=O)c2cc3c(s2)CCCCC3)sc1C(=O)N(C)C	-4	14	23	-127	0	2	.	.	.	.	.
N/C(=N\OC(=O)c1cccc(Cn2cc(C(F)(F)F)ccc2=O)c1)c1ccccc1	16	12	36	-5	-9	-18	.	.	.	.	.
